Reference: PubChem BioAssay AID504582 (Broad Institute, 2011)
Values joined by “and” are separate entries in the source; they are usually repeats but may differ in a detail not shown here. Equal entries are not always repeated. Among all 340,000 compounds or so, about 2,300 (0.68%) were called active. Rule as the data show it: active = growth rescue above about 28% (passing the limit was not always enough); inconclusive = no clear call, values can overlap the other calls. The list comes from a sample in which actives are over-represented; it also holds similar structures and randomly drawn compounds.

Assay: rescue of yeast from PfHsp40 toxicity, primary screen, S. cerevisiae, ATP luminescence (AID 504582);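 also: yeast W303a lacking pdr1 and pdr3 grown in galactose medium; growth measured after three days at 30 °C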
Conditions: S. cerevisiae expressing PfHsp40, growth rescue, at 12.5 µM, active compounds read high

Compound	growth rescue
O=C(N[C@@H](Cc1c[nH]c2ccccc12)C(=O)O)OCC1c2ccccc2-c2ccccc21	-1.08% (inactive)
Cc1ccc(NC(=O)NC(=O)N(C2CCCCC2)S(=O)(=O)c2ccccc2)cc1	-1.71% (inactive)
O=C(Nc1ccc2sc3ccccc3c(=O)c2c1)c1ccccc1Cl	-0.178% (inactive)
COc1ccc(OC(C)C(=O)Nc2cccnc2)cc1 (stereo unspecified)	-0.665% (inactive)
CC(C)(CNC(=O)c1ccc(Cl)c(S(=O)(=O)N2CCc3ccccc3C2)c1)N1CCOCC1	-1.18% (inactive)
COC(=O)C1=C(NC(=O)C(C)(C)C)CCS1	-1.07% (inactive)
CCCCNC(=O)N(O)C1N(/N=C/c2ccc(N(C)C)cc2)C(=S)SC1(C)C (stereo unspecified)	-1.02% (inactive)
Oc1ccc(-c2nnc(Nc3ccccc3)c3ccccc23)cc1	-0.3% (inactive)
O=C1CN(C(=O)c2cc(F)cc(F)c2)c2ccccc2N1	-0.198% (inactive)
CC(=O)OCc1cc(=O)n(C)c(=O)n1C	-0.117% (inactive)
Cc1ccc(SC(=O)COc2ccc(C)c(C)c2)cc1	-0.169% (inactive)
Cc1onc(-c2ccccc2)c1C(=O)Nc1ccccc1C#N	-0.716% (inactive) and 0.99% (inactive)
CCC(C)N(C)C1CCN(C(=S)Nc2ccc(OC)cc2)CC1 (stereo unspecified)	0.96% (inactive)
CCCCC/C=C/C1=CC(=O)C[C@H](c2ccc(Cl)cc2)C1	-0.132% (inactive)
CCc1ccccc1NC(=O)CSc1nnc(-c2ccncc2)o1	-0.233% (inactive)
CCN([C@H](CO)C(C)C)S(=O)(=O)c1ccccc1Br	-0.487% (inactive)
Cn1c(=O)n(C)c2cc(C(=O)Nc3ccc(Br)cc3)ccc21	-1.51% (inactive)
CC(C)CN(CC(C)C)C(=O)CN1c2cccc3cccc(c23)S1(=O)=O	29.2% (active)
CC(Oc1ccc2ccccc2c1)C(=O)NNC(=S)NC(=O)c1ccco1 (stereo unspecified)	58.8% (active)
CCCCC(=O)NC(c1ccc(OC)c(OC)c1)c1ccc2cccnc2c1O (stereo unspecified)	222% (active)
O=C(Nc1nnc(-c2ccc(Cl)cc2)o1)c1ccccc1Br	92.7% (active)
Cc1ccc2c(C)c(C(=O)N(C)CCC3CCCCO3)oc2c1C (stereo unspecified)	15.7% (inactive)
COc1cc(C(=O)NCc2ccncc2)cc(Br)c1OCc1ccccc1	1.27% (inactive)
O=C(CNC(=O)c1ccc(-c2ccccc2)cc1)OCc1ccc(Cl)cc1	-0.241% (inactive)
O=C(c1ccc(-c2ccccc2)cc1)C1CCCN(C(=O)c2cncs2)C1 (stereo unspecified)	373% (active)
Nc1[nH]c(=S)nc2nc(-c3ccccc3)c(-c3ccccc3)nc12	38.7% (active)
